# Laboratory results taken from PubChem BioAssay (NCATS).
# Results filed as inconclusive are left out. Entries that show only a call come without a potency. Active and inactive are the calls of the source. The call rests on the fitted dose curve; in most records, active means well fitted inhibition curve with a large enough effect; inconclusive means small, poorly fitted or top-dose-only effect; inactive means flat fitted curve, though single readings scatter.
# Test: P-glycoprotein substrates identified in KB-8-5-11 adenocarcinoma cell line, qHTS therapeutic library screen (AID 1346987); further: nearly all actives have a fitted effect of over 65% in size
# Details: KB-8-5-11 (P-gp overexpressing) viability, CellTiter-Glo, 72 h; series mostly up to 44.5 µM
# Procedure, shortened: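 Human cervical adenocarcinoma KB-8-5-11 cells, selected in colchicine to over-express P-gp and assayed without it, were exposed for 72 h to titrated compounds. An ATP-based luminescent viability signal gave AC50.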
# Potency means the concentration at half of the fitted maximal effect.
SMILES,Potency,"activity change, negative = cytotoxicity",outcome
CNc1cc2[nH]c(=O)n(-c3ccc(NC(=O)NS(=O)(=O)c4ccc(Cl)s4)cc3)c(=O)c2cc1F,inactive,,
C[C@@H]1C[C@H]2C3C[C@H](F)C4=CC(=O)C=CC4(C)[C@@]3(F)[C@@H](O)CC2(C)[C@@]1(O)C(=O)COC(=O)C(C)(C)C (stereo partly drawn),inactive,,
COc1ccc(NC(=O)c2ccc(-c3ccc(C(=N)N)cc3C)cc2)cc1N1CCN(C)CC1,inactive,,
O=C(c1ccccn1)N(Cc1cccs1)C1(C(=O)NC2CCCCC2)CCCCC1,inactive,,
Cn1ncc(Cl)c1-c1cc(C(=O)N[C@H](CN)Cc2cccc(F)c2)sc1Cl,18.4 µM (active),,
CCN(CC)CCCS(=O)(=O)N[C@H](CCc1ccccc1)c1nc(Cc2ccc(Br)cc2)no1,23.1 µM (active),,
C/C(=C/C=C\C=C\Cc1cnco1)[C@@H](O)C(C)(C)C(N)=O,inactive,,
CNC(C)C(=O)NC(C(=O)N1CCCC1C(=O)Nc1snnc1-c1ccccc1)C1CCCCC1 (stereo not drawn),inactive,,
COc1cc2c(cc1OC)CN(C(=O)/C=C/c1c(-c3ccccc3)n(C)c3ncccc13)CC2,20.6 µM (active),,
C=C1C(=O)O[C@@H]2[C@H]1CC(=O)[C@H](C)[C@@](O)(C(=O)/C=C/C)[C@H]2OC(=O)C(C)CC (stereo partly drawn),5.7 µM (active),,
C=C(C)C1CC(O)C(C)C12CC(O)C1(C)OC1C2O (stereo not drawn),3.66 µM (active),,
O=[N+]([O-])c1cn2c(n1)OC[C@@H](OCc1ccc(-c3ccc(OC(F)(F)F)cc3)nc1)C2,inactive,,
CCCc1cc(C)n(C)c(=O)c1CN(C)C(=O)c1cc(-c2ccc(N3CCN(C(C)C)CC3)nc2)cc2c1cnn2C(C)C,inactive,,
O=C(O)C1=CO[C@@H](O[C@@H]2O[C@H](CO)[C@@H](O)[C@H](O)[C@H]2O)[C@@H]2C(CO)=CC[C@H]12,inactive,,
COc1cc(NC(=O)c2cccc(-n3cc(NC(=O)Nc4cccc(C)c4)cn3)c2)cc(OC)c1OC,inactive,,
CC(=O)O[C@H]1CC(C)(C)CC2[C@]13CO[C@@]21CCC2[C@@]4(C)CC[C@H](O[C@@H]5OC[C@H](O[C@@H]6O[C@H](CO)[C@@H](O)[C@H](O)[C@H]6O[C@@H]6OC[C@@H](O)[C@H](O)[C@H]6O)[C@H](O)[C@H]5O[C@@H]5O[C@H](CO)[C@@H](O)[C@H](O)[C@H]5O)[C@@](C)(CO)C4CC[C@@]2(C)[C@]1(C)C[C@H]3O (stereo partly drawn),,-5.92% [at 9.29 µM] (inactive),
CCC(C(C)O)n1ncn(-c2ccc(N3CCN(c4ccc(OCC5COC(Cn6cncn6)(c6ccc(F)cc6F)C5)cc4)CC3)cc2)c1=O (stereo not drawn),18.4 µM (active),,
Cc1ccccc1CNc1ncnc2c1ncn2[C@@H]1O[C@H](CO)[C@@H](O)[C@H]1O,inactive,,
O=C1Nc2ccccc2-c2nc3ccccc3c(=O)n2-c2c(O)cccc21,inactive,,

SMILES,Potency,"activity change, negative = cytotoxicity",outcome
CC(C)c1ccc(NC(=O)Cn2cnc3c2c(=O)n(C)c(=O)n3C)cc1,inactive,,
O=C(NC1(c2ccccc2)CC1)c1c(CN2CCC(N3CCCCC3)CC2)c(-c2cccc(C(F)(F)F)c2)nc2cc(Br)ccc12,23.1 µM (active),,
C[C@@H]1O[C@@H](O[C@H]2[C@@H](OC(=O)[C@]34CCC(C)(C)CC3C3=CCC5[C@@]6(C)C[C@H](O)[C@H](O[C@@H]7O[C@H](CO)[C@@H](O)[C@H](O)[C@H]7O[C@@H]7OC[C@@H](O)[C@H](O)[C@H]7O)[C@@](C)(C(=O)O)C6CC[C@@]5(C)[C@]3(C)CC4)OC[C@H](O)[C@@H]2O)[C@H](O)[C@H](O)[C@H]1O[C@@H]1OC[C@@H](O)[C@H](O)[C@H]1O (stereo partly drawn),,,inactive [at 9.29 µM]
COc1ccc(CCN(C)CCCOc2nsc(-c3ccccc3)n2)cc1OC,inactive,,
CC[C@@H]1C[C@]1(NC(=O)[C@@H]1C[C@@H]2CN1C(=O)[C@H](C(C)(C)C)NC(=O)OCC(C)(C)CCCCc1cccc3c1CN(C3)C(=O)O2)C(=O)NS(=O)(=O)C1CC1,inactive,,
C=C1CCCC2(C)CCC(C(C)(C)OC3OC(C)C(O)C(O)C3OC(=O)/C(C)=C\C)CC12 (stereo not drawn),inactive,,
Cc1ccc(CNc2ncnc3ccc(-c4ccc(CO)o4)cc23)o1,inactive,,
O=C(Nc1cc(C(F)(F)F)cc(C(F)(F)F)c1)c1cnc(Cl)nc1C(F)(F)F,16.4 µM (active),,
COc1ccc(C2(N(C)C(=O)c3ccc(NC(=O)c4ccco4)cc3)CCOCC2)cc1,inactive,,
CC1(C)Oc2ncnc(N)c2N=C1c1ccc(C23CCC(CC(=O)O)(CC2)CC3)cc1,inactive,,
CC(C)CCCCC(=O)N[C@@H](CO)C(=O)N[C@@H](CC(C)C)C(=O)[C@@]1(CO)CO1,inactive,,
NCCOc1cc(C(=O)Nc2cc(OCCN)c3ccccc3n2)nc(C(=O)Nc2cc(OCCN)c3ccccc3n2)c1,inactive,,
CCNc1nc(Nc2cc(F)c(C(=O)N3CCOCC3)cc2OC)ncc1C(F)(F)F,9.2 µM (active),,
CC(=O)Nc1cccc(-c2csc(Nc3cc(C)ccn3)n2)c1,inactive,,
NCCCC(=O)O,inactive,,
COc1ccc(CN2CCN(C(=O)CCNC(=O)c3ccc(C(C)(C)C)cc3)CC2)cc1,inactive,,
O=C(C1CCCCC1)N(CCN1CCN(c2ccccc2O)CC1)c1ccccn1,inactive,,
C=C1C(=O)O[C@@H]2[C@H]3C(C)=CC(=O)C3=C(C)CC[C@@H]12,14.6 µM (active),,
C/C(=C\CO[C@@H]1O[C@H](CO[C@H]2OC[C@](O)(CO)[C@H]2O)[C@@H](O)[C@H](O)[C@H]1O)C(C)(C)O,inactive,,
